Assay outcomes from PubChem.
Compounds with a hit are over-represented: about 4.6% of the library has one in this group of screens.
GPR32 ag: qHTS for Agonists of Human Resolvin D1 Receptor DRV1. Probable G-protein coupled receptor 32 (Homo sapiens), O75388. activation, % at 76.9 µM. hit rate 2.5% among 48,000. CHO-K1 GPR32 beta-arrestin PathHunter luminescence, 90 min; zero percent set by DMSO-only wells;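 active = activation of at least 60% and not above a set upper limit, about 1 call in 100 departs from these limits; inconclusive = activation of 40% to 60%, or above that upper limit; inactive = activation under 40%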
Target sequence (O75388 whole entry, looked up): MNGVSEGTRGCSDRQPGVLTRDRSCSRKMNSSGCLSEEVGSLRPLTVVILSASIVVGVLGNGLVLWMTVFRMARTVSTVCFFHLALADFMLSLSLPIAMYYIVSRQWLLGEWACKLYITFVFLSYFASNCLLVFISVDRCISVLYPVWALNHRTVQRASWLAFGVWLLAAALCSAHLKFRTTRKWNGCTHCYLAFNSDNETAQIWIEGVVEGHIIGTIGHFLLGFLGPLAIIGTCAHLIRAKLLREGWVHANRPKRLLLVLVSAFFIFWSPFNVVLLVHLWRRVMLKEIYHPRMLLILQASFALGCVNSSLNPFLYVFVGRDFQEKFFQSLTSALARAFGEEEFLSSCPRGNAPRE
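Cells are plated overnight, treated with compounds in DMSO for 90 minutes at 37 °C, and developed with PathHunter detection reagent for 1 hour before luminescence is read; signal reflects beta-arrestin binding to GPR32 in engineered CHO-K1 cells.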
HTT prom inh: Primary qHTS for Identification of Small Molecule Inhibitors of Huntingtin Promoter Activity; HEK293 HTT promoter firefly luciferase reporter, 24 h; hit rate 0.93% among 48,000; Potency, µM (doses to about 57.5 µM), usual class: inhibitors; note: nearly all actives have a fitted effect of over 50% in size
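Firefly luciferase readout (Dual-Glo, 10 min RT) after 24 h, 37 °C compound exposure (final up to 57.5 uM) of HEK293 reporter cells cultured 24 h beforehand; PTC124 at 50 uM final as control inhibitor; activity scaled vehicle 0%, zero RLU -100%.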
NTMT1 inh: Primary qHTS for Inhibitors of N-terminal methyltransferase 1 (NTMT1): MTaseGlo Assay; N-terminal Xaa-Pro-Lys N-methyltransferase 1 (Homo sapiens), Q9BV86; NTMT1 MTase-Glo SAH luminescence, purified enzyme; Potency, µM (highest dose often 114 µM), hits mostly inhibitors; hit rate 2.5% among 59,000; AID 1645870, 2021; note: nearly all actives have a fitted effect of over 65% in size
Target sequence (Q9BV86 whole entry, looked up): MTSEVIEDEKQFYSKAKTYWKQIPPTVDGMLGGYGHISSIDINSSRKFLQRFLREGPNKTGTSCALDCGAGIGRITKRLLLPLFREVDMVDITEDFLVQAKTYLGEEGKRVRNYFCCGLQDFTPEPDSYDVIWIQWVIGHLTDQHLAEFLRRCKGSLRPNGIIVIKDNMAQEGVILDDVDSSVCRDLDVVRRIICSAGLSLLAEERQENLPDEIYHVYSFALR
HTT-AS promoter: Primary qHTS for Identification of Small Molecule Activators of Huntingtin-Antisense Promoter Activity; AID 1508624, 2021; HEK293 HTT-AS promoter firefly luciferase reporter, 24 h; response scale: percent change from vehicle, -100% = no light; Potency, µM (titrated, usually from 57.5 µM), most hits filed as activators; hit rate 0.24% among 48,000; note: nearly all actives have a fitted effect of over 55% in size
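Firefly luciferase readout (Dual-Glo, 10 min RT) after 24 h, 37 °C compound exposure (final up to 57.5 uM) of HEK293 reporter cells cultured 24 h beforehand; PTC124 at 50 uM final as control inhibitor; activity scaled vehicle 0%, zero RLU -100%.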
Large screens that a line does not name were inactive; ! = not confirmed by another sample. Unless noted, calls come from the whole dose curve; as a rule, active = well fitted curve in the direction sought with a large enough effect; inconclusive = small, poorly fitted or top-dose-only effect, or another doubt; inactive = no such curve, though single readings can be large; an effect the other way counts as inactive or inconclusive.

COc1ccc(CCCc2nnc(SCC(=O)Nc3cccc(F)c3C)o2)cc1	GPR32 ag 66, NTMT1 inh inconclusive
CCCNC(=O)c1c(NC(=O)c2ccccc2)sc2c1CCC(C(C)(C)C)C2 (stereo not given)	none
C[C@@H]1CC[C@]2(C(=O)O)CC[C@]3(C)C(=CCC4[C@@]5(C)C[C@@H](O)[C@H](O)[C@@](C)(CO)C5CC[C@]43C)C2[C@]1(C)O (stereo not given in full)	none (no result: GPR32 ag, HTT prom inh, HTT-AS promoter)
CNCCn1c(=O)c2cc(OC)c(OC)cc2c2cnc3cc4c(cc3c21)OCO4	none (no result: GPR32 ag, HTT prom inh, HTT-AS promoter)
CC(C)(C)Sc1c(CC(C)(C)C(=O)O)n(Cc2ccc(Cl)cc2)c2ccc(OCc3ccc4ccccc4n3)cc12	none (no result: GPR32 ag, HTT prom inh, HTT-AS promoter)
O=C(Nc1ccc(SC(F)F)cc1)c1cc(-c2ccc3c(c2)OCCO3)on1	HTT prom inh 10µM
CS(=O)(=O)N1CCC(NC(=O)c2[nH]ncc2NC(=O)c2c(Cl)cccc2Cl)CC1	none (no result: GPR32 ag, HTT prom inh, HTT-AS promoter)
CCc1ccc(CNC(=O)C2CCN(c3nnc(-n4c(C)ccc4C)s3)CC2)cc1	HTT prom inh inconclusive, NTMT1 inh inconclusive
Nc1c(C(=O)Nc2ccc(Br)cc2)sc2nc(-c3ccncc3)ccc12	none
CC1=C(c2ccc(C(C)C)cc2)S(=O)(=O)N=C1N1CCC(C(=O)NCCc2ccco2)CC1	GPR32 ag 64, HTT prom inh inconclusive
CCc1ccc(C2=C(C)C(N3CCC(C(=O)Nc4ccc(F)cc4)CC3)=NS2(=O)=O)cc1	GPR32 ag 74, HTT prom inh inconclusive
N[C@@H](Cc1cc(I)c(O)c(I)c1)C(=O)O	NTMT1 inh 14µM
Cc1cccc(-c2nnc(SCC(=O)N3CCCCC3)o2)c1	HTT-AS promoter inconclusive
COC(=O)c1ccc(C2Nc3c(C)cc(C)cc3C3C=CCC32)cc1 (stereo not given)	GPR32 ag 79
COC(=O)c1cc(NC(=O)CCc2c(C)nc3cc(-c4ccccc4)nn3c2C)cc(C(=O)OC)c1	none
Cc1ccc(Cn2ccn(CC(=O)Nc3c(C)cc(C)cc3C)c(=O)c2=O)cc1	NTMT1 inh 50.1µM
COc1ccc(Br)cc1C(=O)Nc1nc2ccc(F)cc2s1	HTT-AS promoter 1.8µM
COc1ccc(-c2cc(C(F)(F)F)nc(SCC(=O)NC(C)c3ccccc3)n2)cc1 (stereo not given)	GPR32 ag 106
COc1ccc(C2CC(=O)c3c([nH]c(C(=O)OCc4ccccc4)c3C)C2)cc1 (stereo not given)	none
CC(=O)c1ccc(NC(=O)CC2Nc3cccc4cccc(c34)NC2=O)cc1 (stereo not given)	NTMT1 inh inconclusive
Fc1ccc(-n2ncc3c(NCCC4=CCCCC4)ncnc32)cc1	NTMT1 inh inconclusive, HTT-AS promoter 10µM
NCCc1ccc(O)c(O)c1	NTMT1 inh 32µM!
COC(=O)c1cc2c(C(F)(F)F)cc(-c3ccccc3)cc2n1O	none (no result: GPR32 ag, HTT prom inh, HTT-AS promoter)
CCc1ccc(NC(=O)Cn2nc(SC)c(S(=O)(=O)c3ccc(OC)cc3)c2N)cc1	none
CC(=O)OCC1=CCC2C(C)(C)CCCC2(C)C12CCC(C)(CC(=O)O)O2 (stereo not given)	none (no result: GPR32 ag, HTT prom inh, HTT-AS promoter)
CCSc1nn(CC(=O)Nc2cccc(CC)c2)c(N)c1S(=O)(=O)c1ccccc1	GPR32 ag 94, HTT prom inh inconclusive
O=S(=O)(Nc1nc2n(n1)C(c1ccc(F)cc1)C=C(c1ccccc1)N2)c1ccc(Cl)cc1 (stereo not given)	GPR32 ag inconclusive, NTMT1 inh inconclusive
Cc1cc2nc(-c3cccc(NC(=O)COc4ccc(C(C)C)cc4)c3)oc2cc1C	HTT-AS promoter 1µM
Nc1c(C(=O)Nc2ccc(C(F)(F)F)cc2)sc2nc(-c3cccs3)ccc12	GPR32 ag 71
COc1cc(OC)cc(-c2cc3nc(C)c(CCC(=O)Nc4ccc(F)c(Cl)c4)c(C)n3n2)c1	HTT prom inh 1.6µM
CCN1CCOC(=O)C1CC(=O)Nc1ccc(Br)cc1 (stereo not given)	GPR32 ag 74
Cc1ccc(Nc2c(-c3ccc(N4CCOCC4)cc3)nc3ncccn23)cc1	none
COc1ccccc1Nc1nn2c(=O)c3ccc(C(=O)NCCc4ccccc4)cc3nc2s1	HTT prom inh 7.1µM, NTMT1 inh inconclusive
CCc1nnc(NC(=O)C(=O)c2cc(C)n(-c3ccccc3)c2C)s1	HTT prom inh inconclusive
NC1(c2ccc(-c3nc4ccn5c(=O)[nH]nc5c4cc3-c3ccccc3)cc2)CCC1	HTT prom inh inconclusive, NTMT1 inh 50.1µM!
CCOC(=O)c1ccccc1NC(=O)CSc1ncc(CO)n1Cc1ccc(C)cc1	GPR32 ag 74 (no result: HTT prom inh, NTMT1 inh, HTT-AS promoter)
CCC1=C(c2ccc(C)cc2)S(=O)(=O)N=C1N1CCC(C(=O)NCCc2ccc(Cl)cc2)CC1	HTT prom inh 20µM
Cc1ccc(CN(C(=O)c2ccc(F)cc2)c2ccccn2)o1	none
Cc1ccc(C2CC(=O)Nc3cc4c(cc32)OCCO4)cc1 (stereo not given)	GPR32 ag 62, HTT prom inh inconclusive
CCOc1ccc(NC(=O)CC2Nc3cccc4cccc(c34)NC2=O)cc1 (stereo not given)	GPR32 ag 83
C=CCNC1=C2C[C@@H](C)C[C@H](OC)[C@@H](O)[C@@H](C)C=C(C)[C@H](OC(N)=O)[C@@H](OC)C=CC=C(C)C(=O)NC(=CC1=O)C2=O	HTT prom inh inconclusive (no result: GPR32 ag)
COc1cc(NC(=O)CCc2c(C)nc3cc(-c4ccccc4)nn3c2C)cc(OC)c1OC	HTT prom inh 4µM
Cc1ccc(CSc2cn(CCNC(=O)c3cccs3)c3ccccc23)cc1	HTT prom inh inconclusive
CO[C@H]1C=CC=C(C)C(=O)NC2=CC(=O)C(NCCN(C)C)=C(C[C@@H](C)C[C@H](OC)[C@@H](O)[C@@H](C)C=C(C)[C@@H]1OC(N)=O)C2=O	HTT prom inh inconclusive, NTMT1 inh 27µM (no result: GPR32 ag)
COC(=O)c1ccccc1C(=O)Nc1nc(-c2ccccc2)cs1	none (no result: GPR32 ag, HTT prom inh, HTT-AS promoter)
CCC(C)Nc1ncnc2c1cnn2-c1ccc(F)cc1 (stereo not given)	GPR32 ag 65, HTT-AS promoter inconclusive
COc1ccc(NC(=O)CSc2nc(-c3ccco3)cc(C(F)(F)F)n2)cc1OC	HTT prom inh 2.2µM
COc1ccc(-c2cc(C(F)(F)F)nc(SCCC(=O)Nc3ccc(O)cc3)n2)cc1	GPR32 ag 86, HTT prom inh inconclusive
NC(=O)c1cccc(-c2noc(-c3ccccc3F)n2)c1	none (no result: GPR32 ag, HTT prom inh, HTT-AS promoter)
Cc1ccc(C2C=C(c3ccccc3)Nc3nc(NS(=O)(=O)c4ccccc4)nn32)cc1 (stereo not given)	GPR32 ag inconclusive
COCCNc1ccc(NC(=O)c2cccs2)cn1	none (no result: GPR32 ag, HTT prom inh, HTT-AS promoter)
Cc1c(Cl)cccc1Nc1nn2c(=O)c3ccc(C(=O)NCCc4ccccc4)cc3nc2s1	none
